Drawing on PubChem BioAssay (NCATS), this text covers activation and Potency for 40 molecules.

Structures are written as SMILES. Values joined by “and” are separate entries in the source; they are usually repeats but may differ in a detail not shown here. Identical values can stand only once. Results filed as inconclusive are left out. A number with no mark means an inactive call. Active and inactive are the calls of the source. The call rests on the fitted dose curve; in most records, active means well fitted activation curve with a large enough effect; inconclusive means small, poorly fitted or top-dose-only effect; inactive means no such curve, though single readings can be large or run the other way.
Potency means the concentration at half of the fitted maximal effect.

For this assay, the target named is Cellular tumor antigen p53 (Homo sapiens) (UniProt P04637). Nature of the assay: Primary qHTS for small molecule compounds that upregulate eGFP-tagged delta133p53alpha (in N-terminal) cells. (AID 2060322). Further: nearly all actives have a fitted effect of over 75% in size.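 On activation: cells pre-induced with doxycycline then dosed without doxycycline; series mostly up to about 56 µM; 0% = DMSO vehicle and 100% = reference activator.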 Conditions: NCI-H358 eGFP-delta133p53alpha fluorescence, 24 h; activation: active compounds read high. The method, boiled down: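 NCI-H358 cells pre-induced 24 h with 10 ng/ml doxycycline for eGFP-delta133p53alpha, plated dox-free and exposed 24 h at 37C to titrated compounds. Fixed, Hoechst-stained; gated GFP peak intensity by laser scanning cytometry, normalized to DMSO (0%) and 57.5 uM 5-azacytidine (100%).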
Sequence of Cellular tumor antigen p53 (Homo sapiens) (P04637 whole entry, looked up): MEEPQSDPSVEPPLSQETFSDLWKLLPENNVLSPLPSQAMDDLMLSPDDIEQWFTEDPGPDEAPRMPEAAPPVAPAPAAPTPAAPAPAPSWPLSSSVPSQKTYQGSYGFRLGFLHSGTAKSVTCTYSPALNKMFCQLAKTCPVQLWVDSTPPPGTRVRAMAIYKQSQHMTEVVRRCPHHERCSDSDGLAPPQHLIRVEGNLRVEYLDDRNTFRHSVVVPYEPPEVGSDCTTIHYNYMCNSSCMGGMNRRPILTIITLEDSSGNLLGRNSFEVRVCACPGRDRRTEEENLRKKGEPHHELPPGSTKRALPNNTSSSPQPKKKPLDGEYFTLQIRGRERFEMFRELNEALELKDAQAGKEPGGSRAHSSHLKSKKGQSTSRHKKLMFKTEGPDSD
`CC1CCCCN1CCCOC(=O)c1ccc(OC2CCCCC2)cc1` (stereo not given): the activation is -7.53%.

With `COc1ccc2c(c1)CCCC2=O`, the activation was 18.6%.

Turning to `CC[C@H](C)[C@H](N)C(=O)O`, the activation was -22%.

Regarding `CCOC(=O)NNc1nncc2ccccc12`, the activation was 20.1%.

Turning to `CN1CCN(C2=Nc3ccccc3Sc3ccc(Cl)cc32)CC1`, the activation was 15.3%.

`COc1nc(N)nc2c1ncn2[C@@H]1O[C@H](CO)[C@@H](O)[C@@H]1O`: the activation is -17.5% and 19.2%.

As for `CNC[C@@H](O)[C@@H](O)[C@H](O)[C@H](O)CO`, the activation is 4.39%.

For the molecule `CCn1cc(C(=O)O)c(=O)c2cnc(N3CCCC3)nc21`, the activation is 3.95%.

As for `O=C(CCCl)NCCc1ccccc1`, the activation was -4.18%.

For the molecule `COc1cc2c(NC3CCN(C)CC3)nc(N3CCCN(C)CC3)nc2cc1OCc1ccccc1`, the activation was 30.2%.

As to `CC(CN(C)C)C(C)(O)Cc1ccc(Cl)cc1` (stereo not given), the activation is 21.8%.

Turning to `Cc1c[nH]c(C=C2C(=O)Nc3ccccc32)c1CCC(=O)O`, the Potency is 24.3 µM (active).

In the case of `CCN(CC)C(=O)N1CCN(C)CC1`, the activation is -2.51%.

In the case of `O=[N+]([O-])c1ccc(/C=N\O)o1`, the activation was 11.9%.

Consider `O=C(O)Cc1csc(-c2ccc(Cl)cc2)n1`, for which the activation is 15.3%.

Take `N#CC(=C(N)Sc1ccccc1N)C(C#N)=C(N)Sc1ccccc1N`: the Potency was 17.2 µM (active).

With `COc1ccc(C(C)=O)c(O)c1`, the activation is 14.5%.

Regarding `CC(=O)CC(c1ccc([N+](=O)[O-])cc1)c1c(O)c2ccccc2oc1=O` (stereo not given), the activation was -10%.

With `O=C1Nc2ccc(I)cc2C1=Cc1cc(Br)c(O)c(Br)c1`, the Potency is 24.3 µM (active).

With `NCC(=O)O`, the activation was 13%.

Take `CCS(=O)(=O)CCn1c([N+](=O)[O-])cnc1C`: the Potency was 17.4 µM (active).

Regarding `O=C(O)[C@H](O)c1ccccc1`, the activation is -6.21%.

With `C[C@@]12CCC[C@H]1[C@@H]1CC[C@H]3C[C@@H](O)CC[C@]3(C)[C@H]1CC2`, the activation is -12.6%.

`CC(=O)OCC(=O)[C@@]1(OC(C)=O)[C@@H](C)C[C@H]2[C@@H]3C[C@H](F)C4=CC(=O)C=C[C@]4(C)[C@@]3(F)[C@@H](O)C[C@@]21C`: the activation was 5.08%.

On to `CC(C)C[C@H](NC(=O)CNC(=O)[C@H](Cc1ccc(O)cc1)NC(=O)[C@H](CO)NC(=O)[C@H](Cc1c[nH]c2ccccc12)NC(=O)[C@H](Cc1cnc[nH]1)NC(=O)[C@@H]1CCC(=O)N1)C(=O)N[C@@H](CCCN=C(N)N)C(=O)N1CCC[C@H]1C(=O)NCC(N)=O` (stereo in doubt), for which the activation is -1.69%.

Take `C[C@H]1C[C@H]2[C@@H]3CCC4=CC(=O)C=C[C@]4(C)[C@@H]3C(=O)C[C@]2(C)[C@@]1(O)C(=O)CO`: the activation is -19.3%.

Consider `CCC(=C(c1ccc(O)cc1)c1ccc(OCCNC)cc1)c1ccccc1`, for which the activation is 62.8%.

On to `CN1CCCN=C1COC(=O)C(O)(c1ccccc1)C1CCCCC1` (stereo not given), for which the activation was 2.51%.

`CC(=O)N1C[C@H](O)C[C@H]1C(=O)O`: the activation was 14.2%.

Consider `CC(C(=O)O)c1ccc(C(=O)c2ccccc2)s1` (stereo not given), for which the activation was 0%.

As for `O=C(O)CCCCC1CCSS1` (stereo not given), the activation was 5.08%.

As for `CN(C)[C@@H](CCOc1cccc2ccccc12)c1ccccc1`, the activation is 8.7%.

Regarding `Cc1c(C(N)=O)cc([N+](=O)[O-])cc1[N+](=O)[O-]`, the activation was -8.37%.

As for `CCCCCN=C(N)NN=Cc1c[nH]c2ccc(OC)cc12`, the activation was 31%.

Consider `CCn1c(-c2nc3cc(C(=O)N4CCC[C@@H](N)C4)cc(OC)c3n2C)cc2ccccc21`, for which the activation was -14.5%.

Turning to `CN1CCCCC1CCN1c2ccccc2Sc2ccc(S(C)=O)cc21` (stereo not given), the activation was -3.95%.

On to `CCCCC(=O)O[C@]1(C(=O)CO)CC[C@H]2[C@@H]3CCC4=CC(=O)CC[C@]4(C)[C@H]3[C@@H](O)C[C@@]21C`, for which the activation is 29.3%.

Regarding `O=S(=O)(NCCNCC=Cc1ccc(Br)cc1)c1cccc2cnccc12`, the activation is -19.7%.

Take `COc1cc2c(cc1OC)C(C(C(=O)N(CCc1ccc(OC)c(OC)c1OC)CCc1ccc(OC)c(OC)c1OC)c1ccccc1)=NCC2` (stereo not given): the activation was 3.95%.

Regarding `CC1(C)OC(=O)Nc2ccc(Br)cc21`, the activation is 3.95%.
